BAZ2B block = inhibitors of human BAZ2B bromodomain; Q9UIF8; actives 4.4% (n = 360,000); AlphaScreen BAZ2B-H3K14Ac peptide displacement; AID 504333; Potency, µM (doses to about 114 µM), for inactives: top-dose activity change, negative = inhibition, most hits filed as inhibitors; note: % is set by controls: 0 for no effect and ±100 for the full control effect; nearly all actives have a fitted effect of over 60% in size
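Complex of BAZ2B and biotin-H3K14Ac (50 nM apiece) forms over 30 min at RT, then faces library compounds up to 110 uM for another 30 min; AlphaScreen beads added, 20 min dark incubation, luminescence read.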
G9a inh = G9a (human) methyltransferase inhibition; Q96KQ7; G9a H3K9 monomethylation, AlphaScreen, 2 h; Potency, µM (titrated, usually from 102 µM), without a hit: at the top dose activity, negative = inhibition, usual class: inhibitors; actives 8.8% (n = 350,000); AID 504332; note: % is set by controls: 0 for no effect and ±100 for the full control effect; nearly all actives have a fitted effect of over 75% in size
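Quantitative HTS format: methyltransferase activity on a biotin-tagged H3K9 peptide is measured by AlphaScreen, using a rabbit anti-monomethyl-H3K9 antibody with streptavidin donor and anti-IgG acceptor beads. Final levels are 20 nM enzyme, 500 nM peptide, 20 uM SAM; 2 h RT.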
HP1b binding inh = inhibitors of HP1-beta chromodomain binding to methylated histone tails | P83916 | AlphaScreen HP1-beta / biotin-H3K9me3 peptide binding | Potency, µM (titrated, usually from 114 µM), without a hit: at the highest dose activity change, negative = inhibition, usual class: inhibitors | actives 0.56% (n = 390,000) | AID 540317; note: nearly all actives have a fitted effect of over 70% in size
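AlphaScreen: HP1-beta (50 nM) preformed 30 min with biotin-H3(1-18)K9me3 peptide (50 nM) in PBS pH 7.4, 0.01% Tween-20. Compound added for 30 min at RT, then streptavidin donor/nickel chelate acceptor beads (10 ug/mL) for 30 min.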
Sfp PPTase inh = blocks B. subtilis Sfp PPTase activity | Q9F4F7 | Biochemical Sfp PPTase activity, qHTS | Potency, µM, without a hit: largest response in the series, negative = inhibition, actives largely listed as inhibitors | actives 3.5% (n = 310,000);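 note: the enzyme is Sfp with the accession as filed and its product quenches rhodamine fluorescence; 0% = enzyme reaction without inhibitor and -100% = no enzyme wells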
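Fluorescence-quenching assay: 15 nM Sfp-PPTase preincubated 15 min at room temperature with compound, then 5 uM rhodamine-CoA and 12.5 uM BHQ-2-labelled YbbR peptide added. Fluorescence (ex 525/em 598 nm) read at start and after 30 min; difference gives rate.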
JMJD2A Tudor inh = JMJD2A Tudor domain (human) inhibition | O75164 | AlphaScreen JMJD2A-Tudor / H3K4me3 peptide binding | Potency, µM (series often up to 114 µM), for the others: at the top dose activity change, negative = inhibition, most hits filed as inhibitors | actives 4.4% (n = 390,000) | AID 504339; note: % is set by controls: 0 for no effect and ±100 for the full control effect; nearly all actives have a fitted effect of over 50% in size
TDP1 inh = blocks human tyrosyl-DNA phosphodiesterase 1. recombinant TDP1, AlphaScreen DNA substrate cleavage. Potency, µM (doses to about 130 µM), inactives show at the top dose activity change, negative = inhibition, usual class: inhibitors. Q9NUW8. actives 0.28% (n = 350,000). AID 485290; note: % is set by controls: 0 for no effect and ±100 for the full control effect; nearly all actives have a fitted effect of over 40% in size
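AlphaScreen read-out: signal falls as enzyme removes the 3' tyrosine-FITC from a 5'-biotinylated DNA oligo (15 nM, 5 min, RT). Enzyme was E. coli-made recombinant Tdp1 at 1 nM, exposed to compound for 15 min beforehand; beads 10 ug/ml, 10 min.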
Numbers without * were called inactive; u = inconclusive; x = not tested or not shown; [ ] = remark or other dose. Hits are enriched below; roughly 12% of the tested compounds scored in any of these assays. Calls come from the whole dose curve; as a rule, active = well fitted curve in the direction sought with a large enough effect; inconclusive = small, poorly fitted or top-dose-only effect, or another doubt; inactive = no such curve, though single readings can be large; an effect the other way counts as inactive or inconclusive. Potency is the fitted concentration of half-maximal effect.

SMILES	BAZ2B block	G9a inh	HP1b binding inh	Sfp PPTase inh	JMJD2A Tudor inh	TDP1 inh
C=CCNCCOCCOc1ccc(C)cc1Br	56µM*	3.2µM*	u	-18%	5µM*	11%
O=C(NCc1ccccc1Cl)c1ccccc1NC(=O)c1nsc2ccccc12	-1%	1%[59 µM]	21%[57 µM]	x	-9%	3%
Cc1ccc(NC(=O)C(=O)NCCc2sc(-c3ccc(Cl)cc3)nc2C)cc1C	-17%	20%[59 µM]	21%[57 µM]	x	-20%	4%
CCNc1nc(Oc2ccc(OCC(=O)OC)nn2)nc(N2CCOCC2)n1	-7%	-1%[59 µM]	11%	x	-6%	0%
CN1OC[C@@H]2CN(C(=O)CCc3ccccc3)[C@H](c3cccc(-c4ccccc4)c3)C[C@@H]21	x	x	-13%	x	u	x
Cc1cccc[n+]1C1C(c2ccc([N+](=O)[O-])cc2)C(C#N)=C(C(=C=[N-])C#N)NC1(O)C1CC1 (stereo not drawn)	-15%	-36%	29%	17%	-22%	3%
CCC(c1nnc(SCC(=O)NCCc2ccc(Cl)cc2Cl)o1)N(C)C (stereo not drawn)	-4%	40µM*	11%	u	-11%	8%
O=C(O)c1ccc(-c2nc(-c3ccc(Cl)c(Cl)c3)cs2)cc1	-12%	-34%	40%	-16%	-11%	3%
COc1ccc(C(O)P(=O)(OC(C)C)c2ccc(N(C)C)cc2)c(OC)c1 (stereo not drawn)	-8%	15%[0.501 µM]	18%	12%	22µM*	x
Cc1cccnc1NC(=O)Cn1nc(-c2ccccc2)oc1=S	21%	50µM*	6%	-31%	79µM*	3%
COc1ccc(Cl)cc1S(=O)(=O)Nc1ncn[nH]1	1%	79µM*	50%	-7%	-11%	10%
Cc1cc(=O)[nH]c(N=N/C(=N/Nc2ccccc2C)c2ccccc2)n1	u	28µM*	u	7%	u	9%
CCCN(CCC)C(=O)CSc1nnc2cc(C)c3cc(C)cc(C)c3n12	-20%	2.5µM*	44%	x	16µM*	-1%
CCc1ccc(CNC(=O)c2ccc3nc(SCc4ccc(F)cc4)n(C)c3c2)cc1	7%	29%[59 µM]	78%	x	-10%	2%
COc1ccccc1CNC(=O)C1CCN(S(=O)(=O)c2cn(C)cn2)CC1	-6%	3%[59 µM]	16%	x	-5%	1%
COc1cc([N+](=O)[O-])ccc1NC(=O)N1CCN(c2cc(-c3noc(C)n3)ccc2C)CC1	6%	10%[59 µM]	29%[57 µM]	x	2%	8%
O=C(CN1CCN(Cc2ccc(Cl)cc2)CC1)N/N=C/c1ccccc1F	-6%	6%	46%	8%	-7%	7%
Cc1ccccc1OCc1nnc(SCc2cc(=O)[nH]c3ccccc23)n1-c1ccccc1	-8%	4%	7%	56µM*	-31%	5%
CC1(C)CC(=O)C2=C(C1)OC1=C(C(=O)CC(C)(C)C1)C2c1cc([N+](=O)[O-])cc([N+](=O)[O-])c1O	21%	59%[12.7 µM]	u	11µM*	-11%[11.4 µM]	5%
CCCCN(C)Cc1c(O)ccc2c(=O)c(-c3ccccc3OC)coc12	-16%	38%	44%	-2%	-4%	x
COc1ccccc1NC(=O)COC(=O)c1cc2c(s1)CCC2	56µM*	45µM*	u	x	50µM*	10µM*
CC1CCCC(C)N1/N=C/C=C/c1ccccc1[N+](=O)[O-] (stereo not drawn)	22µM*	32µM*	28µM*	13%	40µM*	10%
Cc1c(-c2nsc(NC(=O)c3cccs3)n2)nnn1-c1ccc(F)cc1	-10%	-14%[59 µM]	-8%	x	-8%	-8%
CCC(=O)NC(NC(=S)Nc1ccc(S(N)(=O)=O)cc1)C(Cl)(Cl)Cl (stereo not drawn)	-7%	8.9µM*	5%	-8%	-9%	-3%
COC(=O)[C@H](CCSC)NC(=O)Cn1cnc2c(SC)nc(N)nc21	x	x	15%	x	u	1%
Cc1ccc(C)n1-c1nc(=S)[nH][nH]1	u	1.3µM*	16µM*	14µM*	3.2µM*	6%
CNCCCOc1ccc(C)cc1Br	56µM*	u	u	-1%	3.2µM*	u

High-throughput results from PubChem BioAssay.
